Assay outcomes (PubChem BioAssay)
In the library only some 18% were active in any assay of this set; here they are far more common.
Gal4-VP16 FLuc = VP16 counterscreen qHTS for inhibitors of ROR gamma transcriptional activity; Drosophila S2 Gal4-VP16 UAS-luciferase, luminescence, 20 h; AID 2546, 2010; Potency, µM (titrated, usually from 53.6 µM), usual class: inhibitors; 3.5% of 310,000 active;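 also: Gal4-VP16 expression switched on by copper sulfate through the metallothionein promoter; nearly all actives have a fitted effect of over 50% in size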
LDHA inh = qHTS assay for inhibitors of human lactate dehydrogenase; purified LDHA, NADH/diaphorase-resazurin fluorescence; stronger effect = lower value; activity change, % (values are at about 110 or 230 µM); 0.15% of 480,000 active; AID 1347041, 2019; in the data active = activity change below about -30%; inconclusive = mostly about -25% to -30%
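LDH5 2 nM; NADH 0.06 mM, pyruvate 0.2 mM; 200 mM Tris pH 7.4, EDTA, Tween-20; 5 min RT. Detection: diaphorase 0.133 mg/mL + resazurin 37 µM, fluorescence ex540/em590 at 0 and 20 min; normalized to enzyme-free and DMSO wells.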
RORg inh = qHTS for inhibitors of ROR gamma transcriptional activity; Nuclear receptor ROR-gamma (Mus musculus), P51450; Drosophila S2 Gal4-RORgamma UAS-luciferase reporter, 20 h; Potency, µM (highest dose often 53.6 µM), most hits filed as inhibitors; 5.4% of 310,000 active; also: nearly all actives have a fitted effect of over 60% in size
Target sequence (P51450 whole entry, looked up, the tested form may be a part): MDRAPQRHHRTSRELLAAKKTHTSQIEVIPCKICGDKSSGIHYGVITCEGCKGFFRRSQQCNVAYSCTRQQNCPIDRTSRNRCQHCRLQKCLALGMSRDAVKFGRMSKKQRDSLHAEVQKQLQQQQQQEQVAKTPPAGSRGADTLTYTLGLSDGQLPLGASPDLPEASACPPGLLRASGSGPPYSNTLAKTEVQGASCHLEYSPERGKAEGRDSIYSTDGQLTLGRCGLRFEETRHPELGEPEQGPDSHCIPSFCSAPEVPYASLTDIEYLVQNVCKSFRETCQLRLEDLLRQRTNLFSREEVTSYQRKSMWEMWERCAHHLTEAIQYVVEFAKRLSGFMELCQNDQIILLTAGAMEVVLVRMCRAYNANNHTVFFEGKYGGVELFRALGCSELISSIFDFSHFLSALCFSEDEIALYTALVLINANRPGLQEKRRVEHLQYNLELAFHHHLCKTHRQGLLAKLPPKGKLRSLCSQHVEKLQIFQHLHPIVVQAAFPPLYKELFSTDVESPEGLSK
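Read-out: Photinus luciferase luminescence; inhibitors lower reporter signal. Insect Schneider cells with Gal4-ROR gamma fusion under metallothionein promoter, UAS reporter; 700 uM final copper sulfate induction, 20 hr, ambient temperature.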
DT40 TDP1 CPT = qHTS for Inhibitors of human tyrosyl-DNA phosphodiesterase 1 (TDP1): qHTS in cells in presence of CPT; chicken DT40 Tdp1-/-;hTDP1 cells + 20 nM CPT, ATP luminescence, 48 h; Potency, µM (highest dose often 46.2 µM), usual class: inhibitors; 12% of 420,000 active; also: nearly all actives have a fitted effect of over 55% in size
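Chicken DT40 Tdp1-/- cells complemented with human TDP1, 400 cells/well, exposed to compounds plus 20 nM camptothecin for at least 48 h at 37 C; viability read as ATP content by CellTiter-Glo luminescence.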
IL1B secr inh = qHTS for Inhibitors of Inflammasome Signaling: IL-1-beta AlphaLISA Primary Screen. THP-1 LPS/ATP IL-1B secretion, AlphaLISA, 16 h; stronger effect = lower value. activity change, % at 57.5 µM. 4.7% of 360,000 active. AID 743279, 2014; in the data active = activity change below about -50%; inconclusive = mostly about -30% to -49%
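Secreted IL-1B measured by AlphaLISA bead assay after 16 h compound exposure of THP-1 cells; compounds (final up to 57.5 uM) added 1 h before LPS (250 ng/mL) and ATP (1.25 mM) stimulation; lower signal means less secretion.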
TDP1 cell noCPT = qHTS for Inhibitors of human tyrosyl-DNA phosphodiesterase 1 (TDP1): qHTS in cells in absence of CPT. 15% of 420,000 active. Potency, µM (top dose mostly 46.2 µM), actives largely listed as inhibitors. DT40 Tdp1-/- hTDP1 cells, no CPT, ATP luminescence, 48 h; also: nearly all actives have a fitted effect of over 55% in size
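Growth kinetics read by CellTiter-Glo luminescence after ≥48 hr at 37 °C. Cells: DT40 Tdp1-/- stably carrying human TDP1, 400 per well, compound exposure in the absence of CPT (DMSO vehicle).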
A number is an active result. Unless noted, calls follow the shape of the dose curve; as a rule, active = well fitted curve in the direction sought with a large enough effect; inconclusive = small, poorly fitted or top-dose-only effect, or another doubt; inactive = no such curve, though single readings can be large; an effect the other way counts as inactive or inconclusive.

How did CCOc1ccc(NC(=O)N2CCN(Cc3nc(-c4ccccc4)oc3C)CC2)cc1 do in these assays?
LDHA inh: inactive

Results for COc1cccc(Cn2c(=O)n(-c3ccccc3C)c(=O)c3c2c2cc(C)ccc2n3C)c1 ?
LDHA inh: inactive; DT40 TDP1 CPT: 18µM; TDP1 cell noCPT: 13µM

Results for COc1ccc2[nH]c3c(c2c1)CCN1C(=O)N([C@@H](C)C(=O)NCc2ccccc2OC)C(=O)[C@]31C ?
Gal4-VP16 FLuc: inactive; LDHA inh: inactive; RORg inh: inactive; DT40 TDP1 CPT: inconclusive; IL1B secr inh: inactive; TDP1 cell noCPT: inconclusive

Results for Cc1cccc(NC(=O)CCS(=O)(=O)c2cc3c(cc2Cl)NC(=O)CO3)c1 ?
Gal4-VP16 FLuc: inactive; LDHA inh: inactive; RORg inh: inactive; DT40 TDP1 CPT: 18µM; IL1B secr inh: inactive; TDP1 cell noCPT: inconclusive

What do the screens show for `CCc1c(C)nc2ncnn2c1Nc1ccc(C)cc1`?
Gal4-VP16 FLuc: inactive; LDHA inh: inactive; RORg inh: inactive; DT40 TDP1 CPT: inconclusive; IL1B secr inh: inactive; TDP1 cell noCPT: inconclusive

How did CCOC(=O)c1c(N)sc(C(=O)Nc2ccccc2F)c1C do in these assays?
Gal4-VP16 FLuc: inactive; LDHA inh: inactive; RORg inh: inactive; DT40 TDP1 CPT: inactive; IL1B secr inh: inactive; TDP1 cell noCPT: inconclusive

What do the screens show for `CC(=O)N1CCN(C(=O)COc2ccc3oc4c(c3c2)CCCC4)CC1`?
LDHA inh: inactive; DT40 TDP1 CPT: inactive; IL1B secr inh: inactive; TDP1 cell noCPT: inactive

What do the screens show for `N=c1c2c(ncn1CCCO)Oc1cc(O)ccc1C2c1ccccc1` (stereo unspecified)?
Gal4-VP16 FLuc: inactive; LDHA inh: inactive; RORg inh: inactive; DT40 TDP1 CPT: inactive; IL1B secr inh: inactive; TDP1 cell noCPT: inactive

How did COc1cc(NC(=O)Cn2c(=O)n(Cc3ccccc3)c(=O)c3oc4ccccc4c32)cc(OC)c1 do in these assays?
LDHA inh: inactive; DT40 TDP1 CPT: inactive; TDP1 cell noCPT: inactive

Results for CCNC(=O)NC(=O)CN(Cc1ccccn1)C(C)C ?
LDHA inh: inactive

How did CCOC(=O)c1cc2c(=O)n3ccccc3nc2n(CC2CCCO2)c1=NC(=O)c1cc(C)cc(C)c1 (stereo unspecified) do in these assays?
LDHA inh: inactive; DT40 TDP1 CPT: 0.16µM; TDP1 cell noCPT: 0.037µM

Results for CCOc1ccc(-n2c(C)cc(/C=N/Nc3nc(C)cc(=O)[nH]3)c2C)cc1 ?
Gal4-VP16 FLuc: inactive; LDHA inh: inactive; RORg inh: inactive; DT40 TDP1 CPT: 16.4µM; IL1B secr inh: inactive; TDP1 cell noCPT: 11.6µM

What do the screens show for `COc1ccc2c(c1)C1=C(CC2)C(c2ccc(C)cc2)NC(=S)N1` (stereo unspecified)?
Gal4-VP16 FLuc: 2.8µM; LDHA inh: inactive; RORg inh: 0.71µM; DT40 TDP1 CPT: inconclusive; IL1B secr inh: inactive; TDP1 cell noCPT: inconclusive

Results for COc1ccc(NC(=O)c2ccccn2)cc1S(=O)(=O)N1CCOCC1 ?
Gal4-VP16 FLuc: inactive; LDHA inh: inactive; RORg inh: inactive; DT40 TDP1 CPT: inactive; IL1B secr inh: inactive; TDP1 cell noCPT: inconclusive

Results for Nc1ccc2oc(-c3ccccc3)cc2c1 ?
LDHA inh: inactive

Results for CC(=O)NC(c1ccc(F)c(F)c1)c1nc(-c2cccc(C(C)C)c2)cs1 (stereo unspecified) ?
LDHA inh: inactive; DT40 TDP1 CPT: 16µM; IL1B secr inh: inconclusive; TDP1 cell noCPT: 23µM

How did CCc1noc(C)c1C(=O)Nc1cc(Cl)ccc1N1CCCC1 do in these assays?
LDHA inh: inactive; DT40 TDP1 CPT: inconclusive; IL1B secr inh: inactive; TDP1 cell noCPT: 18µM

What do the screens show for `CCCN(CC(=O)Nc1ccccc1OC)C(=O)c1ccc2[nH]c3c(c2c1)CC(C)CC3` (stereo unspecified)?
LDHA inh: inactive; DT40 TDP1 CPT: inconclusive; IL1B secr inh: -59.2; TDP1 cell noCPT: inconclusive

What do the screens show for `COc1cccc(/C=N/NC(=O)CSc2nnc(C)n2-c2ccccc2)c1O`?
Gal4-VP16 FLuc: 20µM; LDHA inh: inactive; RORg inh: 7.08µM; DT40 TDP1 CPT: inconclusive; IL1B secr inh: inactive; TDP1 cell noCPT: inconclusive
